Assay outcomes: PubChem BioAssay, Sanford-Burnham Center for Chemical Genomics
This is a sample that favours compounds with a hit; in the whole collection about 4% have one here.
KKLEB tox – CF airway cell cytotoxicity counter-screen; KKLEB CF airway cells viability, ATPlite luminescence, overnight; hits give low values; cells stimulated with P. aeruginosa culture filtrate; activity change (cytotoxicity), % at 5 µM; 0.36% of 360,000 active;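 active = corrected activity change at or below -50% at 5 µM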
HIF-2a block – blocks HIF-2a reporter activity. 786-0 RCC cells HIF-2a reporter, luciferase luminescence, overnight. inhibition, % at 18.8 µM. 0.72% of 360,000 active. AID 624352;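 active = inhibition of the luminescence signal of 40% or more relative to plate controls, in a single-dose primary screen at 18.75 µM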
TWEAK Fn14 block – blocks TWEAK-Fn14 interaction in a reporter cell assay; 2% of 360,000 active; TWEAK-stimulated Fn14 reporter cells, luciferase luminescence, 8 h; inhibition, % at 10 µM; in the data active = inhibition above about 50%
CF NFkB block – cystic fibrosis NF-kB activation inhibition. AID 588850. 0.86% of 360,000 active. KKLEB NF-kB-GFP reporter, PAF-induced, GFP fluorescence overnight. inhibition, % at 5 µM;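 active = at least 50% inhibition at 5 µM, scaled per plate between neutral and stimulator controls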;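 note: PAF is a Pseudomonas aeruginosa culture filtrate used as stimulus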
TROY NFkB inh – TROY signaling inhibition; Q293 LMP1-TROYcd NF-kB luciferase reporter, 4 h; inhibition, % at 10 µM; 0.98% of 360,000 active; AID 1347056;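 active = compounds whose plate-normalised and pattern-corrected inhibition of the luciferase reporter signal at the single screening dose is 50% or more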
Peg3 prom inh – Peg3 promoter activity inhibition; 1.7% of 360,000 active; inhibition, % at 20 µM; HeLa PEG-Prom luciferase reporter, luminescence, overnight; AID 588405;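 active = inhibition of at least 50% at 20 µM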
Hits are given with their value; - = inactive; . = not tested or not shown.

SMILES | KKLEB tox | HIF-2a block | TWEAK Fn14 block | CF NFkB block | TROY NFkB inh | Peg3 prom inh
Cc1ccccc1C(C(=O)NCc1ccccc1)N(Cc1ccco1)C(=O)c1ccccn1 (stereo not given) | - | - | - | - | - | -
Cc1cc(C(=O)CSc2nnc(N)s2)c(C)n1-c1c(C)n(C)n(-c2ccccc2)c1=O | - | - | - | - | - | -
CC1(C)Cc2cccc(C(=O)Nc3ccc(F)cc3F)c2O1 | - | - | - | - | - | -
COc1cc(N)ccc1Nc1c2ccccc2nc2ccccc12 | - | - | - | - | - | 102.6
O=C(/C=C/Nc1ccc(S(=O)(=O)Nc2ncccn2)cc1)c1cccs1 | - | - | 60 | - | - | -
CCCCC(=O)NC(c1cccs1)c1cc(Cl)c2cccnc2c1O (stereo not given) | - | - | - | - | - | 51.1
CCOC(=O)c1cccc(NC(=O)c2ccc3c(c2)C(=O)N(CC2CCCO2)C3=O)c1 (stereo not given) | - | - | - | - | - | -
Cc1cc(Br)c(OCc2ccc(C(=O)N/N=C/c3ccc[nH]3)cc2)c(Br)c1 | -85 | - | - | 71 | - | 100
CN1CCN(c2nc(-c3ccc(C(C)(C)C)cc3)nc3ccccc23)CC1 | - | - | 85 | - | 78 | -
O=C(NNC(=S)NC(=O)c1ccccc1Cl)c1cccc([N+](=O)[O-])c1 | - | - | - | - | - | -
CCN1C/C(=C\c2cccc([N+](=O)[O-])c2)C(=O)/C(=C/c2cccc([N+](=O)[O-])c2)C1 | -57 | 97 | 93 | 94 | - | 105
COC(=O)c1ccc(COc2cccc3c2CCN(Cc2cccc(C)c2)C3=O)o1 | - | - | 55 | - | - | -
COCCNC(=O)C1(C)CCCN(C(=O)c2cc(F)ccc2C)C1 (stereo not given) | - | - | - | - | - | -
COc1ccc(C(=O)NC(=S)Nc2ccc3c(c2)Cc2ccccc2-3)cc1 | - | - | - | - | 52 | -
Cc1ccnc(NC(=O)Nc2ccc3c(c2)N(C)C(=O)CS3)c1 | - | - | 52 | - | - | -
N#C/C(=N\Nc1cccc(C(F)(F)F)c1)C(=O)c1csc(-c2cccnc2)n1 | - | - | - | 53 | 66 | -
COc1ccc(C(=O)NCCN(C)C)c2nc3ccccc3cc12 | - | - | - | - | - | 92.2
Cc1ccc(Cc2c(C3CCCCC3)nc3c4ccccc4ccn23)cc1 | - | - | 59.7 | - | 68.9 | -
O=C(NC1CCCC1)c1sc(=S)n2c1[nH]c(=O)c1ccccc12 | - | - | - | - | 71.6 | -
O=C(Oc1ccc(Br)cc1C(=O)/C=C/c1ccccc1F)c1ccco1 | - | - | - | - | - | 50.2
CSc1nc(C)cc(C)c1C(N)=O | - | - | - | - | - | -
Cc1nnnn1/C(=C\c1ccccc1)C(=O)OCC(=O)N(C)C1CCS(=O)(=O)C1 (stereo not given) | - | - | - | - | - | -
CCn1cc(C(=O)Nc2ncccc2O)c(=O)c2cc(F)c(N3CCN(C(=O)c4ccco4)CC3)cc21 | - | - | - | - | - | 53
O=C1c2ccccc2C(=O)c2cc(N3CCCCC3)ccc21 | -63 | - | 101 | - | 83 | -
COc1ccc(C(CC(=O)O)NC(=O)Cc2ccccc2)cc1OC (stereo not given) | - | - | - | - | - | -
SMILES | KKLEB tox | HIF-2a block | TWEAK Fn14 block | CF NFkB block | TROY NFkB inh | Peg3 prom inh
CCCCN1C(=O)C(CC(=O)NCCc2ccccn2)CC(C(=O)N(CC)CC)=C1C (stereo not given) | - | - | - | - | - | -
COc1ccc(C(=O)/C=C/C(=O)N(Cc2ccc(F)cc2)C(C(=O)NC2CCCCC2)c2ccncc2)c(O)c1 (stereo not given) | - | - | - | - | - | -
CCOCCCNC(=O)c1cc2c(-c3ccc(Cl)cc3)nn(C)c2s1 | - | - | - | - | - | -
Cc1cccn2c(=O)c(C=Nc3ccccc3)c(NCc3ccco3)nc12 | - | - | - | - | - | -
COc1cc(OC)cc(C(=O)NC(C(=O)Nc2ccc3c(c2)OCCO3)C(C)C)c1 (stereo not given) | - | - | 55.7 | - | 51.8 | -
O=C(NCCCn1ccnc1)C(=O)Nc1ccccc1 | - | - | - | - | - | -
CCOn1c(=O)c(C)[n+]([O-])c2ccccc21 | - | - | 85 | - | . | -
Cc1ccc(S(=O)(=O)N2CCN(C(=O)CSc3nnc(C)c(=O)[nH]3)CC2)cc1 | - | - | - | - | - | -
CC(=O)NC(=S)Nc1sc2c(c1C#N)CCCCC2 | - | - | 67.3 | - | 58.6 | -
O=C(CCCN1C(=O)/C(=C/c2ccccc2)SC1=S)Nc1ccc(C(=O)O)c(O)c1 | - | - | - | - | - | -
Cc1cc2occ(CC(=O)N(C)CC(=O)Nc3c(C)cccc3C)c2cc1C | - | - | - | - | - | -
O=C(CSc1nnc(SCc2cccc3ccccc23)s1)N/N=C/c1c[nH]c2ccccc12 | - | - | 56 | - | - | -
Cn1c(=O)c2c(nc(Br)n2CC(=O)C23CC4CC(CC(C4)C2)C3)n(C)c1=O | - | - | - | - | - | -
COc1ccc(CCNC(=O)c2ccc(Cl)c(S(=O)(=O)N3CCCCCC3)c2)cc1 | - | - | 60 | - | - | -
O=C(c1ccccc1)N1CCC(c2nc(-c3ccc(S(=O)(=O)N4CCOCC4)cc3)no2)CC1 | - | - | 62 | - | . | -
O=C(Cc1c(F)cccc1Cl)c1ccc(O)cc1O | - | - | - | - | - | -
O=C1CC(c2ccc3c(c2)OCCO3)Oc2ccccc21 (stereo not given) | - | - | - | - | - | -
c1csc(-c2nnc(-c3ccc(N4CCOCC4)cc3)o2)c1 | - | - | 58.7 | - | - | -
COc1ccc(NC(=S)NNc2ccc(C(=O)O)cc2)cc1 | - | - | 58 | - | - | -
O=C(N/C(=C\c1ccc([N+](=O)[O-])cc1)C(=O)N1CCCCC1)c1ccccc1 | - | - | - | - | - | -
N#Cc1nc(Nc2cccc(Cl)c2)c2ncn(C3CCCC3)c2n1 | -54 | - | 87 | 51 | - | -
Cc1ccc(C(=O)NCCSC(C)(C)C)cc1 | - | - | 52 | - | - | -
Cc1ccc(S(=O)(=O)N(C(=O)c2ccco2)c2cc3sc(=O)oc3c3ccccc23)cc1 | - | - | - | 64 | - | -
CCC(C)c1ccc(NC(=O)COC(=O)CCNC(=O)c2ccco2)cc1 (stereo not given) | - | - | - | - | - | -
CC(C)C[C@@H](CN1CCC[C@@H]1CN1C(=S)NC[C@@H]1Cc1ccc(O)cc1)N1C[C@H](Cc2ccc(O)cc2)N(CC2CCCCCC2)C1=S | - | - | - | - | - | 79.8
CCC1C(=O)N=C(SCC(=O)NC2CCCCC2)NC1=O (stereo not given) | - | - | - | - | - | -
COc1ccc(/C=C2\Cc3ccccc3C2=O)cc1OC | - | - | - | - | - | -
